# Experimental data from PubChem BioAssay (EPA / NIEHS).
# Results filed as inconclusive are left out. Activity calls are given as the source filed them. How the source made its calls: active means hit-call score of the fitted dose curve at least 0.9, where 1 is the maximum; inconclusive means response in the unintended direction; inactive means score below 0.9.
# Assay: CCTE_Mundy_HCI_iCellGluta_NOG_NeuronCount: CCTE's Neurite Outgrowth Assay in iCellGluta cells for Neuron Count, Mundy Lab (AID 2284340);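 further: cells fixed about 48 h after compound addition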
# Description: CCTE_Mundy_HCI_iCellGluta_NOG is a multiplexed, cell-based-readout assay that uses iCell GlutaNeurons from FUJIFILM Cellular Dynamics, Inc. (FCDI), human glutamatergic enriched neurons derived from induced pluripotent stem (iPS) cells, with measurements taken at 50.33 hours after chemical dosing in a microplate: 96-well plate.CCTE_Mundy_HCI_iCellGluta_NOG_NeuronCount is one of four components of the CCTE_Mundy_HCI_iCellGluta_NOG assay. It measures cell viability related to number of neurons using High Content Imaging of fluorescently labelled markers.Data from the assay component CCTE_Mundy_HCI_iCellGluta_NOG_NeuronCount was analyzed at the endpoint CCTE_Mundy_HCI_iCellGluta_NOG_NeuronCount in the positive analysis fitting direction relative to DMSO as the negative control and baseline of activity. Using a type of viability reporter, loss-of-signal activity can be used to understand developmental effects.
# Exposure starts 2 hours post-plating by adding 10 ul of the working solution to 90 ul of media in the wells for a 1/10 dilution. Forty-eight hours after chemical treatment cells are fixed by direct addition of 100 ul of warm (37C) Dulbecco's phosphate buffered saline (DPBS) fixative solution containing 8% paraformaldehyde, 8% sucrose, and 0.1% of 3 mg/ml Hoechst 33342 into each well. Primary antibodies are prepared by dilution in Immunocytochemical Staining Buffer (ISB), 10X Dulbecco's PBS, 0.1% Saponin, 5% Bovine Serum Albumin, 0.5% NaN3 (Sodium Azide) and betaIII-tubulin (rabbit anti-betaIII-tubulin, 1:800) followed by Alexa Fluor-488 secondary (1:500) to label neuronal cell bodies and neurites. A Cellomics ArrayScan VTi HCS Reader is used for automated image acquisition and analysis of neurite outgrowth.
SMILES,outcome,AC50
CC(=NC#N)N(C)Cc1ccc(Cl)nc1,inactive,
CCCCSP(=O)(SCCCC)SCCCC,,49.9 µM (active)
C=C(C)[C@H]1Cc2c(ccc3c2O[C@@H]2COc4cc(OC)c(OC)cc4[C@@H]2C3=O)O1,,0.0672 µM (active)
CCOP(=O)(NC(C)C)Oc1ccc(SC)c(C)c1 (stereo unspecified),,51 µM (active)
CCOP(=S)(OCC)Oc1ccc([N+](=O)[O-])cc1,inactive,
CCCSP(=O)(OCC)SCCC,inactive,
CON=C(C(=O)OC)c1ccccc1CON=C(C)c1cccc(C(F)(F)F)c1,,50 µM (active)
CC1=NNC(=O)N(/N=C/c2cccnc2)C1,inactive,
CCOP(=S)(OCC)SCCSCC,inactive,
C[N+]1(C)CCCCC1,inactive,
S=C1NCCN1,inactive,
O=[N+]([O-])c1cc(C(F)(F)F)c(Cl)c([N+](=O)[O-])c1Nc1ncc(C(F)(F)F)cc1Cl,,3.14 µM (active)
CN(C)[C@@H]1C(=O)C(C(N)=O)=C(O)[C@@]2(O)C(=O)C3=C(O)c4c(O)cccc4[C@@](C)(O)[C@H]3[C@H](O)[C@@H]12,,13.4 µM (active)
CC[C@H](C)[C@H]1O[C@]2(C=C[C@@H]1C)C[C@@H]1C[C@@H](C/C=C(\C)[C@@H](O[C@H]3C[C@H](OC)[C@@H](O[C@H]4C[C@H](OC)[C@@H](NC)[C@H](C)O4)[C@H](C)O3)[C@@H](C)/C=C/C=C3\CO[C@@H]4[C@H](O)C(C)=C[C@@H](C(=O)O1)[C@]34O)O2,,0.896 µM (active)
CCOP(=O)(OCC)Oc1cc(C)nc(C(C)C)n1,inactive,
CC(C)N(C(=O)SCC(Cl)=C(Cl)Cl)C(C)C,,22.4 µM (active)
CSC1=N[C@@](C)(c2ccccc2)C(=O)N1Nc1ccccc1,inactive,
CCOP(=S)(OCC)OC(Cl)C(Cl)(Cl)Cl (stereo unspecified),inactive,
COP(=O)(NC(C)=O)SC (stereo unspecified),inactive,
COP(=O)(OC)OC(Br)C(Cl)(Cl)Br (stereo unspecified),,21.7 µM (active)
CCOP(=S)(Oc1cnc(C(C)(C)C)nc1)OC(C)C (stereo unspecified),,16 µM (active)
